Results from PubChem BioAssay AID1259318 (Sanford-Burnham Center for Chemical Genomics, 2017).
In all, about 370,000 compounds went through this assay and about 3,000 (0.81%) were called active. What follows is part of a selection rich in actives, with near analogues and random picks from the rest. Values without a mark were called inactive.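 Rule for the calls: active = activity above about 14% (limit read from the data; passing the limit was not always enough); inactive = the rest.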

Target: Nuclear receptor subfamily 1 group D member 1 (Homo sapiens) (UniProt P20393)
Sequence (P20393 whole entry, looked up): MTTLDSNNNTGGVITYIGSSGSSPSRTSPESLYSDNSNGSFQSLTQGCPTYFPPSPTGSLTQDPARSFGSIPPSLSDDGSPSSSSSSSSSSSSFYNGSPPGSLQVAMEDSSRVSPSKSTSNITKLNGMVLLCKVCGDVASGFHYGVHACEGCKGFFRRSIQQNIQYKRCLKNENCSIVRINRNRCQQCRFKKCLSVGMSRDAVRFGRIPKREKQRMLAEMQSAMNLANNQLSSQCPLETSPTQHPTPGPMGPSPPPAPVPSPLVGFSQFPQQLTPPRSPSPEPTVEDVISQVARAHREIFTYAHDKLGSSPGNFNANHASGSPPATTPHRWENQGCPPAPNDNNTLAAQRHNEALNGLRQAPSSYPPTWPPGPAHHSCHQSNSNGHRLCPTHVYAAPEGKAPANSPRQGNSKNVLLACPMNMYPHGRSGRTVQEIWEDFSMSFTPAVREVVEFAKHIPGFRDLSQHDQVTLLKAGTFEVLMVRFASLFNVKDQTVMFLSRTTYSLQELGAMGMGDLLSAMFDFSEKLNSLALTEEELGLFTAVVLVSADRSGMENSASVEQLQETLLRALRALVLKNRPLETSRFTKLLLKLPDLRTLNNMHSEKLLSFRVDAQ
Assay: Rev-erbα–DNA interaction modulation – biochemical, FITC-DNA, fluorescence polarization, uHTS, primary screen (AID 1259318);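 note: 0% = DMSO wells with 35 nM protein and 100% = DMSO wells with 750 nM protein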
Conditions: Rev-erbα–FITC-DNA binding, 90 min, at 10 µM, active compounds read high

First: CCCCCCCCCCCCCCCC(=O)O[C@@H]1[C@@H](O)[C@@H](O)C([C@H](NC(=O)[C@@H]2C[C@@H](CCC)CN2C)[C@H](C)Cl)O[C@@H]1SC (some centres undefined)
Second: CC(=O)c1c(C)[nH]c(C(=O)OCC(=O)NCCC(C)C)c1C
The activity of the first is lower: -0.49% for the first, 4.11% for the second.

Compared with `Cc1ccc(N(C(=O)Cc2cccs2)C2C=CS(=O)(=O)C2)cc1Cl` (centres undefined), `Cc1ccc(N(CC(=O)Nc2cc(C)cc(C)c2)S(=O)(=O)c2cccc3nonc23)cc1` is lower in activity: 8.02% for the first, 0.18% for the second.

Going from `CC(C)(C)CC(C)(C)NCC(O)COCCOc1ccc(Br)cc1` (centres undefined) to `COc1ccc(CNC(=O)c2cc(=O)c3c(C)cc(C)cc3o2)cc1`, the activity rises from -2.77% to -1.71%.

Going from `COc1ccc2sc(-c3ccccc3OC)c(-c3ccc(OCCN4CCCC4)cc3)c2c1` to `COc1ccc(S(=O)(=O)N2CCCCC2)cc1NC(=O)COc1ccccc1`, the activity falls from 2.94% to 1.75%.

First: COc1ccc(N(Cc2ccc(N(C)C)cc2)C(=O)c2ccc(S(C)(=O)=O)cc2)cc1
Second: Cc1ccc2nc(-c3ccc(NC(=O)CN(C)S(=O)(=O)c4ccccc4)cc3)sc2c1
The activity of the first is lower: -2.66% for the first, 8.26% for the second.

Compared with `COc1ccc(C(=O)NCC2CCCCC2)cc1S(=O)(=O)N1CCCC1`, `O=C(NCCCN1CCCCCC1)c1ccc(N2CCCC2=O)cc1` is lower in activity: 3.18% for the first, -2.08% for the second.

Compared with `CC(C(=O)O)c1ccc(C2CCCCC2)c2ccccc12` (centres undefined), `COc1ccc(-c2nn(C)c(=O)c3ccccc23)cc1CNC(=O)C1CCCCC1` is lower in activity: -0.34% for the first, -3.48% for the second.

First: CC(=O)OCC(=O)[C@@]1(O)CCC2C3CCC4=CC(=O)C=C[C@]4(C)[C@@]3(F)[C@@H](O)C[C@@]21C (some centres undefined)
Second: CCOC(=O)C1CCN(C(=O)C(C)(C)NC(=O)Nc2ccccc2Cl)CC1
The activity of the first is higher: -0.05% for the first, -6.49% for the second.

Compared with `COc1ccccc1N1CC(C(=O)Nc2ccc(S(=O)(=O)N3CCOCC3)cc2)CC1=O` (centres undefined), `O=C(Nc1cc(S(=O)(=O)N2CCOCC2)ccc1OCC(F)(F)F)c1ccc(N2CCCC2=O)cc1` is higher in activity: 2.07% for the first, 3.86% for the second.

Compared with `COc1ccc(Cl)cc1NC(=O)C1CC(=O)N(c2ccc(F)cc2)C1` (centres undefined), `COc1ccccc1C(=O)Oc1ccc(N2C(=O)CCC2=O)cc1` is lower in activity: -2.88% for the first, -3.5% for the second.

Compared with `COc1ccc(CN2C(=O)C(CC(=O)NCCCCc3ccccc3)CC(C(=O)N3CCOCC3)=C2C)cc1` (centres undefined), `CCOC(=O)C1CCN(C(=O)CN2C(=O)NC(C)(c3ccc4cc(OC)ccc4c3)C2=O)CC1` (centres undefined) is lower in activity: 0.56% for the first, -4.48% for the second.

Going from `COCc1cc(C)nc(Nc2cc(C)ccc2C)c1C#N` to `Cc1cc(C)c(C(=O)CSc2nc(C)cc(=O)[nH]2)c(C)c1`, the activity falls from 1.3% to -1.57%.

Compared with `Cc1cccc(NC(=O)CCn2c(=O)oc3ccccc32)c1`, `CCOC(=O)c1ccc(NC(=O)CCn2c(=O)oc3ccccc32)cc1` is lower in activity: 4.67% for the first, -4.86% for the second.

Compared with `C=CCC1(CC=C)CCCN1C(=O)c1cc(COc2ccc(-n3cncn3)cc2)on1`, `O=C(c1cccs1)N1CCCC(c2nc(-c3ccc(F)cc3)no2)C1` (centres undefined) is lower in activity: 3.62% for the first, 1.09% for the second.

First: Cc1ccc(NC(=S)NNC(=O)CSc2nnc(SCc3ccccc3Cl)s2)cc1
Second: CCn1c(CNC(=O)c2ccco2)nnc1SCC(=O)Nc1cccc(F)c1
The activity of the first is higher: 3.4% for the first, -8.25% for the second.

Compared with `CC(C)N(C(=O)CSc1nc(COc2ccccc2)nc2ccccc12)C(C)C`, `COC(=O)C12C=C3CC(c4ccccc4)=C3C(=O)N1Cc1[nH]c3ccccc3c1C2` (centres undefined) is lower in activity: 4.08% for the first, -0.17% for the second.

First: CN(C)S(=O)(=O)c1ccc(NC(=O)COC(=O)c2n[nH]c3ccccc23)cc1
Second: CCOC(=O)c1ccc(NC(=O)c2c(N)n(C)c(=O)[nH]c2=O)cc1
The activity of the first is lower: 1.34% for the first, 2.83% for the second.

Going from `NC(=O)c1ncn([C@@H]2O[C@H](C(=O)O)[C@@H](O)[C@H]2O)n1` to `CCOC(=O)CNC(=O)CSc1ccc2nnc(-c3cccnc3)n2n1`, the activity rises from -0.1% to 3.05%.

First: CSCC[C@H](NC(=O)N1CCn2c1nc1ccccc12)C(=O)NC1CCCCC1
Second: O=C(CCC(=O)c1cccs1)NC1CCCCCC1
The activity of the first is lower: 0.83% for the first, 3.87% for the second.

Compared with `C=CCNC(=O)c1ccc2c3n(nc2c1)-c1ccc(C)cc1CO3`, `O=C(CSc1nc2ncccc2[nH]1)Nc1ccc2c(c1)OCCO2` is lower in activity: 0.44% for the first, -0.69% for the second.

Compared with `CCc1cc(=O)oc2c(C)c(OCC(=O)N3CC[C@@]4(O)CCCC[C@H]4C3)ccc12`, `CCCCN1CCN(C(=O)c2ccc3c(c2)NC(=O)C(C)(C)O3)CC1` is lower in activity: 2.4% for the first, -3.01% for the second.

First: CCCn1c(SCC(=O)Nc2cccc(C(=O)OCC)c2)nnc1-c1ccoc1C
Second: COc1ccc(CSc2nnc(-c3cccc(C)c3)n2C)cc1
The activity of the first is lower: -3.66% for the first, 9.69% for the second.

Going from `O=C(CSc1nc2[nH]c(=O)[nH]c(=O)c2s1)Nc1cccc(F)c1` to `COC(=O)C(C)Sc1ccc2nnc(-c3cccc(F)c3)n2n1` (centres undefined), the activity rises from -1.8% to 1.26%.

Compared with `COc1ccc(C(=O)CSc2nccc(=O)[nH]2)cc1`, `COc1ccc(-n2nc3c(c2NC(=O)c2ccc(N4C(=O)CCC4=O)cc2)CSC3)cc1` is lower in activity: 2.06% for the first, 1.69% for the second.

Compared with `CN(Cc1nc(-c2cnccn2)no1)Cc1n[nH]c2c1CCCCC2`, `COc1ccc(CNC(=O)CN2CCC(n3nnc4cc(F)ccc43)CC2)cc1` is higher in activity: -2.14% for the first, 0.03% for the second.

Going from `COC(=O)c1cc(S(=O)(=O)N2CCN(c3cc(C)ccc3C)CC2)c[nH]1` to `CCCOc1cc(C)c(S(=O)(=O)n2nnc3ccccc32)cc1C`, the activity falls from 11.2% to -0.13%.

Going from `Cc1ccc(C(=O)C2CCN(CC(=O)NCCC(C)C)CC2)cc1` to `CCC(C)[C@H]1COCCS(=O)(=O)N1Cc1ccc(C)cc1` (some centres undefined), the activity falls from -0.72% to -5%.

First: Cc1noc(C)c1CCC(=O)O
Second: CCOC(=O)c1c(NC(C)=O)sc2c(O)c(Br)ccc12
The activity of the first is higher: 4.26% for the first, -1.09% for the second.

First: Cc1ccc(SCC2=NNC(=O)C2)cc1
Second: Cc1ccc(CS(=O)(=O)CCC(=O)NCc2ccc(F)cc2)cc1
The activity of the first is higher: -1.27% for the first, -2.15% for the second.

First: COCCCNc1nc2c(-c3cccc(C(F)(F)F)c3)nnn2c2ccccc12
Second: COCCCNc1nc2ccccc2nc1NS(=O)(=O)c1ccc(F)cc1
The activity of the first is higher: 15.6% for the first, -2.18% for the second.

First: C/C=C/C=C/C(=O)OCC(=O)Nc1ccc(Cl)cc1
Second: CCOc1ncccc1C(=O)N(CC)CC(=O)Nc1ccc(NC(C)=O)cc1
The activity of the first is lower: -1.79% for the first, -1.37% for the second.

First: O=S1(=O)c2ccc(N3CCN(Cc4ccccc4F)CC3)cc2Oc2ccccc2CN1Cc1cn(Cc2ccc(Cl)cc2)nn1
Second: O=C(CSc1ccc2nnc(-c3ccccc3)n2n1)N1CCCc2ccccc21
The activity of the first is higher: -0.02% for the first, -1.89% for the second.

First: O=c1ccc2c(-c3ccccc3S(=O)(=O)O)c3ccc(O)c(O)c3oc-2c1O
Second: O=C1C(=O)N(Cc2ccc(-c3ccsc3)cc2)c2ccc(OC(F)(F)F)cc21
The activity of the first is lower: -56.3% for the first, -0.04% for the second.

Compared with `O=C(CNC(=O)C12CC3CC(CC(C3)C1)C2)OCC(=O)N1CCCCC1`, `O=C(Nc1cc(Cl)cc(Cl)c1)OCCN1CCCC12CCC(c1ccccc1)CC2` (centres undefined) is higher in activity: -3.15% for the first, -2.58% for the second.

First: Cn1c(=O)c2c(-c3cccc(Br)c3)c(C#N)c(N)nc2n(C)c1=O
Second: Cc1nc2c(c(C)nn2-c2ccccc2)c(C)c1C
The activity of the first is lower: -4.07% for the first, 9.78% for the second.

In the case of `O=C(c1cccc(C(F)(F)F)c1)N1CC[C@H]2[C@H](CCCN2Cc2cc(F)cc(F)c2)C1`, the activity is reported as 0.92%.

For `COc1ccc2sc(-c3ccc(S(C)(=O)=O)cc3)c(-c3ccc(C(N)=O)cc3)c2c1`, the activity was 29.1% (active).
For `COc1cc(OC)c(N2CC(C(=O)Nc3cc(Cl)ccc3N3CCOCC3)CC2=O)cc1Cl` (centres undefined), the activity was 15.7% (active).
For `COCc1cc(C)nc(SCC(=O)Nc2cccc(C)c2)c1C#N`, the activity was 20.6% (active).
`CCCc1nc(SCC(=O)Nc2ccc(S(=O)(=O)N(C)C)cc2)c2ccccc2n1` was tested, and the activity was 28% (active).
In the case of `COc1ccc(-c2nn(C)c(=O)c3ccccc23)cc1NC(=O)COc1ccccc1`, the activity is reported as 25.4% (active).
In the case of `CS(=O)(=O)c1ccc2nc(NC(=O)c3ccc(N4CCCC4=O)cc3)sc2c1`, the activity is reported as 41.6% (active).
`Cc1nc2nc(SCC(=O)c3ccccc3)[nH]c2cc1Br` was tested, and the activity was 34.1% (active).
`Cc1nc2nc(SCC(=O)Nc3cccc(F)c3)[nH]c2cc1Br` was tested, and the activity was 43.6% (active).
In the case of `CCn1c(SCC(=O)Nc2cccc(F)c2)nnc1-c1cc2cc(Br)ccc2o1`, the activity is reported as 56.3% (active).
In the case of `N#Cc1c(-c2ccc(F)cc2)cc(C2CC2)nc1SCC(=O)c1cccs1`, the activity is reported as 174% (active).
With `COCCCNc1nc2c(-c3cccc(C)c3)nnn2c2ccc(Cl)cc12` the activity was 52.9% (active).
In the case of `COc1ccc(-c2csc(NC(=O)c3ccc(N4C(=O)CCC4=O)cc3)n2)cc1OC`, the activity is reported as 19.3% (active).
In the case of `CCOC(=O)c1ccc(NC(=O)c2c(NCc3ccccc3)[nH]c(=O)[nH]c2=O)cc1`, the activity is reported as 19.9% (active).
With `COc1ccc(CNC(=O)c2nnn(CC(=O)Nc3cc(C)cc(C)c3)c2N)cc1` the activity was 33.3% (active).
For `CSc1ccc(-c2c(C#N)c(N)nc3c2c(C)nn3-c2ccccc2)cc1`, the activity was 59.1% (active).
In the case of `Cc1cccc(N(CC(=O)Nc2ccc(-c3nc4ccc(C)cc4s3)cc2)S(C)(=O)=O)c1`, the activity is reported as 35.6% (active).
In the case of `CCOc1ccc(-c2nnc3ccc(SC)nn23)cc1`, the activity is reported as 48.8% (active).
In the case of `COc1ccc(-c2nnc3ccc(SCc4ccccc4)nn23)cc1`, the activity is reported as 25.6% (active).
